Each structure is given as a SMILES string. Among all 4,100 compounds or so, about 1,600 (39%) were called active. Another 25% or so got no clear call; they are omitted. The call rests on the fitted dose curve; in most records, active means well fitted inhibition curve with a large enough effect; inconclusive means small, poorly fitted or top-dose-only effect; inactive means no such curve, though single readings can be large or run the other way. The list shows a part of the results.

The source of these data is PubChem BioAssay AID1347416 (National Center for Advancing Translational Sciences (NCATS), 2020).
On the % scale 0 is the no-effect control and ±100 the full control effect; potency means the concentration at half of the fitted maximal effect.

A short description of this assay: qHTS Validation assay for Inhibitors of Plasmodium falciparum Dd2 growth in vitro. Further: nearly all actives have a fitted effect of over 70% in size. Conditions: P. falciparum Dd2 in RBCs, SYBR Green growth, 72 h; series mostly up to 28.7 µM; activity change, negative = inhibition: at the top concentration. The source says: Malaria, a parasitic disease spread to humans through the bite of a Plasmodium infected Anopheles mosquito, continues to be a global health burden affecting millions of people, with an estimated 228 million cases and 405,000 deaths in 2018. Concerns about safety and limitations of current antimalarial treatments strongly emphasize the need to develop new therapeutic options. The scarce number of chemotypes and validated drug targets with efficacy against the liver stage, have hindered development of new antimalarials. To address this, a chemoprophylactic drug discovery effort was conducted through a combined phenotypic high-throughput asexual blood stage and liver stage screen, providing a robust foundation to identify liver-stage active lead chemotypes. Compounds were initially screened against Plasmodium falciparum Dd2 strain parasites using a in vitro SYBRGreen-1 based 72 hr proliferation assay to identify novel chemotypes to advance to liver stage assays. NIH/NCATS Early Translation Branch Assay Submitter (PI): Anton Simeonov Ph.D.
[…] Assay Protocol: PROTOCOL TABLE (as described by Inglese et al., 2007) SEQUENCE No. (e.g., 1, 2, 3, etc.); PARAMETER (e.g., Cells, Incubation, Reagent, etc.); VALUE; DESCRIPTION SEQUENCE, Parameter, Description 1; Reagent; 3 uL complete malaria growth medium, 1536 TC treated Black clear bottom plate 2; Controls; 23 nL positive control artesunate (300 nM final) to column 1; Neutral control DMSO to columns 2-4 3; Compound; 23 nL of compounds in dose response concentration (29 uM to 0.5 nM final) 4; Reagent; 5 uL malaria infected red blood cells (2.5% hematocrit final, 0.3% parasitemia 5; Time; 72 hours at 37C (5% O2, 5% CO2, 90% N2; 95% Rh) 6; Reagent; 2 uL lysis buffer/SYBRGreen-1, 25 sec shake immediately following dispense 7; Time; ~16 hours at 37C (5% O2, 5% CO2, 90% N2; 95% Rh) 8; Detector; EnVision (PerkinElmer) bottom read at 485/14nm excitation and 535/25 nm emission NOTES (numbers refer to sequence above): 1; Complete Malaria Growth Media: 1X RPMI-1640 w/L-glutamine, 5.5g/L Albumax II, 367 uM Hypoxanthine, 25 mM HEPES, 0.25% Sodium Bicarbonate, 35 uM Gentamicin sulfate 2; Controls were added using the Kalypsis Pintool (Wako USA) equipped with 1536 pinhead 3; Compounds were added in a 7-point, titration with a high final concentration of 29 uM by Pintool from seven inter-plate titrations of library plates and two DMSO control plates at the beginning and end (see Yasgar et al., 2008). 4; Red blood cells infected with Plasmodium falciparum Dd2 parasites were used. 6; Lysis buffer: 20 mM Tris-HCl, 10 mM EDTA, 0.16% Saponin, 1.6% Triton-X, 10X SYBR Green. REFERENCE: Inglese J, Shamu CE, Guy RK. 2007. Reporting data from high-throughput screening of small-molecule libraries. Nat Chem Biol. doi:10.1038/nchembio0807-438 Yasgar A, Shinn P, Jadhav A, Auld D, Michael S, Zheng W, Austin CP, Inglese J, Simeonov A. 2008. Compound Management for Quantitative High-Throughput Screening. J Lab Autom 13:79-89. doi:10.1016/j.jala.2007.12.004
Regarding `CC1(c2ccccc2)CC(c2ccccc2)=Nc2nonc2N1` (stereo unspecified), the Potency is 5.31 µM (active).
On the same count and under the same terms, with `COc1cc(/C=C(\C#N)c2nc3ccccc3[nH]2)ccc1OCc1ccc(F)cc1` the figure was 5.31 µM (active).
`COc1cc(OC)c(OC)cc1CN1CCc2nc(N(C)C)[nH]c(=O)c2CC1`: the “activity change, negative = inhibition” value was 3.94% (inactive).
With `CCCc1noc(-c2ccn3c(CNC(=O)c4cccc(Cl)c4)nnc3c2)n1`, the “activity change, negative = inhibition” value is -6.54% (inactive).
As for `CC(C)(Oc1nn(Cc2cccc(Cl)c2)c2ccccc12)C(=O)NCCN1CCOCC1`, the Potency is 5.31 µM (active).
Still for that read-out and setting: the value for `Cc1nc2cc(F)ccc2n1C1CCN(C(=O)c2c(F)cccc2F)CC1` was 5.96 µM (active); that for `CCOC(=O)C1CCN(C(=O)c2c(C)oc3c2C(=O)c2ccccc2C3=O)CC1` was 0.531 µM (active).
On to `CCOC(=O)C1CCN(C(=O)c2cc(C(C)(C)C)nn2Cc2ccccc2)CC1`, for which the Potency was 4.73 µM (active).
Consider `Cc1cccnc1Nc1nc(-c2ccccn2)cs1`, for which the Potency is 0.473 µM (active).
Same read-out and setting: with `CN(C)c1cccc(Nc2cc3c(cn2)CN(Cc2ccccc2)CCN3)c1` the figure was 13.7 µM (active).
`O=C1COc2ccc(-c3ccsc3)nc2CN1`: the “activity change, negative = inhibition” value was 40.8% [at 57.5 µM] (inactive).
Take `COc1cccc(CN2C(=O)OC3(CCN(Cc4ccc5c(c4)CCO5)CC3)C2(C)c2cccnc2)c1` (stereo unspecified): the Potency is 4.73 µM (active).
Still for that read-out and setting: the value for `COc1cc(O)c(C(CCN2CCCCC2)c2ccc(N(C)C)cc2)c(OC)c1` (stereo unspecified) was 2.66 µM (active).
Same read-out and setting: the value for `Cc1ccc2c(C)c(C(=O)N3CCCC3c3nc(C(C)C)no3)oc2c1C` (stereo unspecified) was 6.68 µM (active); that for `CCCCn1c(=N)c(C(=O)NC2CCCCC2)cc2c(=O)n3cccc(C)c3nc21` was 1.5 µM (active); that for `COc1cc(O)c(C(CCN2CCCCC2)c2cc(OC)c(OC)c(OC)c2)c(OC)c1` (stereo unspecified) was 2.66 µM (active).
Take `c1ccc(Nc2nc(NCc3ccco3)c3ccccc3n2)cc1`: the Potency is 1.68 µM (active).
On to `CCN1CCN(Cc2ccc(NC(=O)c3cc(NC(=O)C4=NN(c5ccccc5)C(=O)C4)cc(OC)c3)cc2C(F)(F)F)CC1`, for which the Potency was 8.41 µM (active).
The same measure, in the same setting: with `CCOC(=O)c1c(CN(CC)CC)n(C)c2cc(Br)c(O)cc12` the figure was 9.44 µM (active).
With `Cc1ccccc1C(=O)NC(CC(C)C)C(=O)OCC(=O)c1c(N)n(C)c(=O)n(C)c1=O` (stereo unspecified), the Potency was 2.66 µM (active).
Consider `CC(=O)Nc1ccc(/C(C)=N\NC(=O)c2ccc(-c3ccccc3)cc2)cc1`, for which the “activity change, negative = inhibition” value is 18.3% (inactive).
On the same count and under the same terms, with `O=c1[nH]c(N2CCOCC2)nc2c1CCN(Cc1cccc(C(F)(F)F)c1)CC2` the figure was -22.4% (inactive).
On to `COc1cc(/C=C(\C#N)c2nc3ccccc3[nH]2)cc(Cl)c1OCc1ccccc1Cl`, for which the Potency is 5.31 µM (active).
Still for that read-out and setting: the value for `O=C(Nc1cnc2ccccc2c1)c1cccc(-n2cnnn2)c1` was 2.66 µM (active).
For `O=C(NCc1ccc(F)cc1)C1(CCO)CC12CCOCC2` (stereo unspecified), the “activity change, negative = inhibition” value was 10.9% (inactive).
Turning to `CCOC(=O)c1c(NC(=O)c2ccccc2)sc2c(O)c(CN(CC)CC)ccc12`, the Potency is 0.15 µM (active).
As for `O=C(c1ccc2nc[nH]c2c1)N1CCCN(c2cc(-c3ccc(Cl)cc3)[nH]n2)CC1`, the “activity change, negative = inhibition” value was 25.3% (inactive).
For the molecule `CCOc1ccccc1CN1CCC2(CCN(CCC(C)C)CC2)Oc2ccccc21`, the Potency is 3.35 µM (active).
As for `CN(C)C[C@@H]1CN(S(C)(=O)=O)C[C@H]1NC(=O)c1ccccc1`, the “activity change, negative = inhibition” value is 12.9% (inactive).
Consider `Cc1ccc(-c2cc(=O)c3cc(C)ccc3[nH]2)cc1`, for which the Potency is 10.6 µM (active).
For the molecule `Cn1cc(C(=O)NCC2CN([S+](=O)([O-])c3ccccc3Cl)CC23CN(c2ccccc2)C3)cn1` (stereo unspecified), the “activity change, negative = inhibition” value was -15.3% (inactive).
On to `CCN1CCN(Cc2c(O)ccc3c(=O)c(Oc4ccccc4Cl)c(C(F)(F)F)oc23)CC1`, for which the Potency was 0.596 µM (active).
The same measure, in the same setting: with `CCn1cc(CN2CCC(N3CC(OCC4CC4)C34CCCCC4)CC2)cn1` (stereo unspecified) the figure was 8.41 µM (active).
Take `CCOC(=O)Cc1csc(NC(=S)NC(=O)c2ccc(C)cc2)n1`: the “activity change, negative = inhibition” value is 37.3% (inactive).
As for `COc1ccc(S(=O)(=O)N2CCc3cc(OC)c(OC)cc3C2)cc1`, the “activity change, negative = inhibition” value is 22.2% (inactive).
For the molecule `Cn1cnc2ccc(-c3cccc(O)c3)nc2c1=O`, the Potency is 6.11 µM (active).
For `O=C1CC2(CCN([S+](=O)([O-])c3cccc(C(F)(F)F)c3)CC2)Oc2ccccc2N1c1ccccc1`, the Potency was 6.68 µM (active).
On the same count and under the same terms, with `CCCN1CCN(CCCNC(=O)c2ccc3c(c2)sc2nc(-c4ccc(OCC)cc4)cn23)CC1` the figure was 4.22 µM (active).
Regarding `Cc1cc(C(=O)CN2C(=O)NC(c3ccccc3)(c3ccccc3)C2=O)c(C)n1Cc1ccco1`, the Potency is 8.41 µM (active).
As to `Cc1ccc2nc(-c3ccc(O)c(O)c3)cn2c1`, the Potency was 13.3 µM (active).
Turning to `Cc1cc(=O)n(CC(=O)NCc2ccccc2Br)c(N(C)Cc2ccccc2)n1`, the “activity change, negative = inhibition” value is -29.8% (inactive).
As to `COc1ccccc1-c1nnc2sc(COc3ccc(F)cc3)nn12`, the “activity change, negative = inhibition” value was -15% (inactive).
For `CC1=C[C@@H](CNC(C)C)[C@H](C(C)C)C[C@H]1Cc1nnc(C(C)(C)C)o1`, the “activity change, negative = inhibition” value was -18.7% [at 43.1 µM] (inactive).
`COc1ccc(-c2ccc(SCc3ccccn3)nn2)cc1OC`: the “activity change, negative = inhibition” value was -0.343% (inactive).
Regarding `COc1cccc(NC(=O)CN(C)C(=O)c2oc3c(ccc4ccccc43)c2C)c1`, the Potency was 0.75 µM (active).
For `CCOC(=O)c1c(S(=O)(=O)N2CCC(C(=O)Nc3ccc(F)cc3F)CC2)c(C)n(C)c1C`, the “activity change, negative = inhibition” value was 48.1% (inactive).
